{"source": "PubChem BioAssay (EPA / NIEHS)", "note": "Results filed as inconclusive are left out. Activity calls are given as the source filed them. How the source made its calls: active means hit-call score of the fitted dose curve at least 0.9, where 1 is the maximum; inconclusive means response in the unintended direction; inactive means score below 0.9.", "data": [{"molecular_target": "Hepatocyte nuclear factor 4-alpha (Homo sapiens) (UniProt P41235)", "sequence (P41235 whole entry, looked up)": "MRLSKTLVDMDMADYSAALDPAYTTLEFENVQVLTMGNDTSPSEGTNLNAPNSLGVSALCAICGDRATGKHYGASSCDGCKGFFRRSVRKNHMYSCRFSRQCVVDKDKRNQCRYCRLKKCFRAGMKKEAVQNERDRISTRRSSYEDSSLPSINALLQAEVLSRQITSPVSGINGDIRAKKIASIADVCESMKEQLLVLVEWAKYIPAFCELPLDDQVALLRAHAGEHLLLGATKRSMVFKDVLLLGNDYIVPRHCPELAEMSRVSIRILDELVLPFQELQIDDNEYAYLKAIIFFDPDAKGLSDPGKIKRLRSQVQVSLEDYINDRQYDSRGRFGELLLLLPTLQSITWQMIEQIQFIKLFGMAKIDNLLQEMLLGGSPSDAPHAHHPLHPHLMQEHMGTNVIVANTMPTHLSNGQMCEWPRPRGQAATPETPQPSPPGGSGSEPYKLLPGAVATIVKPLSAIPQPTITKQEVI", "test": "ATG_HNF4a_TRANS: Attagene TRANS-FACTORIAL HepG2 Assay for human Hepatocyte Nuclear Factor 4 alpha (HNF4a) (AID 2282982)", "settings": "HepG2 HNF4a transactivation reporter, mRNA readout", "method_in_brief": "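Transfected HepG2 reporter cells are dosed for 24 h; reporter RNA is reverse-transcribed, amplified, fluorescently labelled and HpaI-digested before CE sizing. Positive-direction fit against DMSO.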", "values": [{"smiles": "C=CC(=O)OCCC#N", "outcome": "inactive"}, {"smiles": "Cc1ncc([N+](=O)[O-])n1CCO", "outcome": "inactive"}, {"smiles": "C/C=C(\\C)C(=O)OCCc1ccccc1", "outcome": "inactive"}, {"smiles": "O=CCc1ccccc1", "outcome": "inactive"}, {"smiles": "Nc1ccc2c(O)cc(S(=O)(=O)O)cc2c1", "outcome": "inactive"}, {"smiles": "COC(CC(C)CCCC(C)(C)O)OC", "note": "(configuration not stated)", "outcome": "inactive"}, {"smiles": "CN(C)c1ccncc1", "outcome": "inactive"}, {"smiles": "CC(C)NCC(O)COc1ccc(CC(N)=O)cc1", "note": "(configuration not stated)", "outcome": "inactive"}, {"smiles": "CCCC(O)C(O)CO", "note": "(configuration not stated)", "outcome": "inactive"}, {"smiles": "CCCCCCOCCOCCO", "outcome": "inactive"}, {"smiles": "Cc1occc(=O)c1OC(=O)C(C)C", "outcome": "inactive"}, {"smiles": "CCOc1ccccc1O", "outcome": "inactive"}, {"smiles": "O=C1NC2NC(=O)NC2N1", "note": "(configuration not stated)", "outcome": "inactive"}, {"smiles": "CCOc1ccc(NC(=O)CC(C)=O)cc1", "outcome": "inactive"}]}, {"system": "not listed separately", "test": "ATG_M_06_TRANS: Attagene TRANS-FACTORIAL HepG2 Assay for M06 Transcription Factor (Internal Marker) (AID 2282983)", "settings": "HepG2 Attagene TRANS M06 internal marker reporter", "method_in_brief": "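Internal-marker background readout from a multiplexed TRANS reporter system in HepG2; 24 h dosing; mRNA induction quantified by RT-PCR plus capillary electrophoresis fluorescence; DMSO as negative control and baseline.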", "values": [{"smiles": "C=CC(=O)OCCC#N", "outcome": "inactive"}, {"smiles": "Cc1ncc([N+](=O)[O-])n1CCO", "outcome": "inactive"}, {"smiles": "C/C=C(\\C)C(=O)OCCc1ccccc1", "outcome": "inactive"}, {"smiles": "O=CCc1ccccc1", "outcome": "inactive"}, {"smiles": "CCCC(=O)C(CC)Sc1ccoc1C", "note": "(configuration not stated)", "outcome": "inactive"}, {"smiles": "Nc1ccc2c(O)cc(S(=O)(=O)O)cc2c1", "outcome": "inactive"}, {"smiles": "CC(C)NCC(O)COc1ccc(CC(N)=O)cc1", "note": "(configuration not stated)", "outcome": "inactive"}, {"smiles": "CCCCCCOC(=O)C(C)C", "outcome": "inactive"}, {"smiles": "CCCCCCOCCOCCO", "outcome": "inactive"}, {"smiles": "CCc1ccc(O)c(OC)c1", "outcome": "inactive"}, {"smiles": "CC(C)c1ccccc1O", "outcome": "inactive"}, {"smiles": "C=C(C)C(=O)OCCOC1CC2CC1C1C=CCC21", "note": "(configuration not stated)", "outcome": "inactive"}, {"smiles": "O=C1OC(=O)c2c(Br)c(Br)c(Br)c(Br)c21", "outcome": "inactive"}, {"smiles": "CCOc1ccc(N=Nc2ccc(C=Cc3ccc(N=Nc4ccc(OCC)cc4)cc3S(=O)(=O)O)c(S(=O)(=O)O)c2)cc1", "outcome": "inactive"}, {"smiles": "CC(=O)c1ccccn1", "outcome": "inactive"}, {"smiles": "CC1(C)CCC[C@]2(C)[C@H]3CCO[C@]3(C)CC[C@@H]12", "outcome": "inactive"}, {"smiles": "CCCCSCCCC", "outcome": "inactive"}, {"smiles": "CCN(CCN)c1cccc(C)c1", "outcome": "inactive"}, {"smiles": "CCCC(C)=O", "outcome": "inactive"}, {"smiles": "CCOc1ccccc1O", "outcome": "inactive"}, {"smiles": "CC(C)(N=C=O)c1cccc(C(C)(C)N=C=O)c1", "outcome": "inactive"}, {"smiles": "O=C1NC2NC(=O)NC2N1", "note": "(configuration not stated)", "outcome": "inactive"}, {"smiles": "CCCCCCCCCCCC(=O)OCC(O)CO", "note": "(configuration not stated)", "outcome": "inactive"}, {"smiles": "COc1cccc(OC)c1O", "outcome": "inactive"}, {"smiles": "CC(C)(CO)[C@@H](O)C(=O)NCCC(=O)O", "outcome": "inactive"}, {"smiles": "CCOc1ccc(NC(=O)CC(C)=O)cc1", "outcome": "inactive"}]}, {"system": "not listed separately", "test": "ATG_M_32_TRANS: Attagene TRANS-FACTORIAL HepG2 Assay for M32 Transcription Factor (Internal Marker) (AID 2282984);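 further: transcript level of a background control reporter unit measured by RT-PCR and capillary electrophoresis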", "settings": "HepG2 Attagene TRANS M32 internal marker reporter", "method_in_brief": "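Using transiently transfected HepG2 cells exposed to test chemicals for 24 h, reporter transcripts are converted to labelled cDNA fragments and quantified by capillary electrophoresis. DMSO defines the activity baseline.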", "values": [{"smiles": "C=C(C)C(=O)OCCOCCOCCOC(=O)C(=C)C", "outcome": "inactive"}, {"smiles": "CCCC(=O)C(CC)Sc1ccoc1C", "note": "(configuration not stated)", "outcome": "inactive"}, {"smiles": "CC(C)NCC(O)COc1ccc(CC(N)=O)cc1", "note": "(configuration not stated)", "outcome": "inactive"}, {"smiles": "CCCCCCOCCOCCO", "outcome": "inactive"}, {"smiles": "C=C(C)C(=O)OCCOC1CC2CC1C1C=CCC21", "note": "(configuration not stated)", "outcome": "inactive"}, {"smiles": "O=C1OC(=O)c2c(Br)c(Br)c(Br)c(Br)c21", "outcome": "inactive"}, {"smiles": "CCCCSCCCC", "outcome": "inactive"}, {"smiles": "CCN(CCN)c1cccc(C)c1", "outcome": "inactive"}, {"smiles": "Cc1occc(=O)c1OC(=O)C(C)C", "outcome": "inactive"}, {"smiles": "CC(C)(N=C=O)c1cccc(C(C)(C)N=C=O)c1", "outcome": "inactive"}, {"smiles": "CC(C)(CO)[C@@H](O)C(=O)NCCC(=O)O", "outcome": "inactive"}, {"smiles": "CCC(C)c1cc([N+](=O)[O-])cc([N+](=O)[O-])c1OC(=O)OC(C)C", "note": "(configuration not stated)", "outcome": "inactive"}]}]}
